We go through 27 molecules from PubChem BioAssay (Tox21).

Several values for one entry are separate records, joined by “and”; a condition that tells them apart may be missing. Equal values may be shown once. Inconclusive results are not listed. More than one record can exist for a structure, and the calls need not agree. Activity calls are given as the source filed them. Unless noted, calls come from the whole dose curve; as a rule, active = well fitted curve in the direction sought with a large enough effect in the repeat runs; inconclusive = weak or mixed curves; inactive = no such curve, though single readings can be large; an effect the other way counts as inactive or inconclusive.

Assay [1] is described as follows: qHTS assay to identify aromatase inhibitors - cell viability counter screen (AID 743084).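 Note: cells stimulated with testosterone during compound exposure; nearly all actives have a fitted effect of over 55% in size.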 In general terms: In qHTS, concentration-response curves come from the screen itself.
Assay [2] has as its target Aryl hydrocarbon receptor (Homo sapiens) (UniProt P35869). The assay is described as follows: qHTS assay to identify small molecule that activate the aryl hydrocarbon receptor (AhR) signaling pathway (AID 743085).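 For activation: HG2L7.5c1 human HepG2 liver cells with stably integrated DRE-driven firefly reporter; series mostly up to about 70 µM.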 Note: nearly all actives have a fitted effect of over 15% in size. Note: potency is the fitted concentration of half-maximal effect. In short, it runs like this: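 Compounds were tested in HepG2 hepatocellular carcinoma cells harbouring a stably integrated luciferase gene under control of 20 DREs. Increased reporter signal after 24 h treatment at 37C was taken as AhR activation.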

Assay [3] in a line: qHTS assay to identify small molecule that activate the aryl hydrocarbon receptor (AhR) signaling pathway - cell viability counter screen (AID 743086). Note: nearly all actives have a fitted effect of over 45% in size. Note: potency is the fitted concentration of half-maximal effect. In short, it runs like this: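 HepG2-AhR-luc (HG2L7.5c1) cells, 4000/well, were preincubated 5 h at 37C, exposed to compound in qHTS format for 24 hr at 37C, then given CellTiter-Fluor for 30 min; viability was read as fluorescence in the reporter wells.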

Assay [4] concerns the target Peroxisome proliferator-activated receptor gamma (Homo sapiens) (UniProt P37231). Kind of assay: qHTS assay to identify small molecule agonists of the peroxisome proliferator-activated receptor gamma (PPARg) signaling pathway (AID 743094; active = well fitted activation curve with a large enough effect in the signal ratio in the repeat runs, not every such curve was filed as active; the % refers to the signal ratio). In short, it runs like this: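 Agonist activity was taken from a beta-lactamase reporter (FRET substrate, 1 h at room temperature) in HEK293H cells carrying a PPARg UAS-bla construct. Compounds in DMSO were incubated 17 h at 37C after a 5 h cell pre-incubation.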

Assay [5] shares this target. The assay is described as follows: qHTS assay to identify small molecule antagonists of the peroxisome proliferator-activated receptor gamma (PPARg) signaling pathway (AID 743191; calls by dose curve; note: series mostly up to about 63 µM; nearly all actives have a fitted effect of over 30% in size). An outline of the steps: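 GeneBLAzer PPARg UAS-bla HEK293H cells carrying a UAS-driven beta-lactamase reporter were plated at 3000 cells/well, preincubated 5 h at 37C, then given compound for 17 h at 37C; LiveBLAzer B/G FRET substrate was read after 1 h at room temperature.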

Assay [6] is described as follows: qHTS assay to identify small molecule antagonists of the peroxisome proliferator-activated receptor gamma (PPARg) signaling pathway - cell viability counter screen (AID 743194). Note: nearly all actives have a fitted effect of over 55% in size. Conditions: Potency: co-treated with 50 nM rosiglitazone unless noted. An outline of the steps: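 PPARg-UAS-bla HEK293H cells were plated, rested 5 h at 37 C, then treated with compounds plus rosiglitazone (50 nM final) for 17 h at 37 C; viability was then read by CellTiter-Glo luminescence after 30 min at room temperature.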

Assay [7] is described as follows: qHTS assay for small molecule agonists of the antioxidant response element (ARE) signaling pathway (AID 743202; active = well fitted activation curve with a large enough effect in the signal ratio in the repeat runs, not every such curve was filed as active; the % refers to the signal ratio). In short, it runs like this: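 Following a 16 h, 37 C exposure of reporter HepG2 cells (ARE-driven beta-lactamase, 2,000 cells/well) to compounds, FRET substrate was applied for 2 h at room temperature and fluorescence intensity recorded.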
Assay [8] is described as follows: qHTS assay for small molecule agonists of the antioxidant response element (ARE) signaling pathway - cell viability counter screen (AID 743203; calls by dose curve; note: nearly all actives have a fitted effect of over 55% in size). An outline of the steps:
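Viability counter screen: CellTiter-Glo luminescence, read after 30 min at room temperature, in ARE-bla HepG2 wells. Compound exposure lasted 16 h at 37C/5% CO2, following a 5 h pre-incubation of the cells after plating.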

The nature of assay [9]: qHTS assay for small molecule activators of the heat shock response signaling pathway - cell viability counter screen (AID 743209). Note: nearly all actives have a fitted effect of over 50% in size. In short, it runs like this: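 Cytotoxicity counter screen run in the same wells as the heat-shock bla reporter assay: HeLa HSE-bla cells, 5 h compound exposure at 37 C, viability read by CellTiter-Glo luminescence.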
Assay [10] is described as follows: qHTS assay for small molecule activators of the heat shock response signaling pathway (AID 743210; active = well fitted activation curve with a large enough effect in the signal ratio in the repeat runs, with a control signal flat, not every such curve was filed as active; the % refers to the signal ratio; note: series mostly up to about 63 µM). An outline of the steps:
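Heat shock element–beta-lactamase HeLa reporter cells; qHTS with compounds for 5 h at 37 C; detection by FRET substrate fluorescence after 2.5 h at RT.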
% is set by controls: 0 for no effect and ±100 for the full control effect.

Chain of Peroxisome proliferator-activated receptor gamma (Homo sapiens) (P37231 whole entry, looked up): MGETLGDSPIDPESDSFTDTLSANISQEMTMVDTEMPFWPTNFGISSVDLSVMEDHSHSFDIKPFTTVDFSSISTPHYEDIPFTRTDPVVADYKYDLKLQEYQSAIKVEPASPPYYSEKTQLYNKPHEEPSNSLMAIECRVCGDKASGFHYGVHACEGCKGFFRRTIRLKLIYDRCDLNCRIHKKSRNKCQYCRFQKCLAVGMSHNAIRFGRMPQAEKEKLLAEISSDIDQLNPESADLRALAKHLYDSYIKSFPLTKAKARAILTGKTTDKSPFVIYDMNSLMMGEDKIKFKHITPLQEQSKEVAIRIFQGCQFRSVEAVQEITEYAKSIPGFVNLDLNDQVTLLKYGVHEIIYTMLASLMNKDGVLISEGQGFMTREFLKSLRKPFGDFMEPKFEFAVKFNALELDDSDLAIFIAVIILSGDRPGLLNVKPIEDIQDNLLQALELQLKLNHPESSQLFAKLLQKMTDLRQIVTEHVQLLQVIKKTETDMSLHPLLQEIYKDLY
Chain of Aryl hydrocarbon receptor (Homo sapiens) (P35869 whole entry, looked up): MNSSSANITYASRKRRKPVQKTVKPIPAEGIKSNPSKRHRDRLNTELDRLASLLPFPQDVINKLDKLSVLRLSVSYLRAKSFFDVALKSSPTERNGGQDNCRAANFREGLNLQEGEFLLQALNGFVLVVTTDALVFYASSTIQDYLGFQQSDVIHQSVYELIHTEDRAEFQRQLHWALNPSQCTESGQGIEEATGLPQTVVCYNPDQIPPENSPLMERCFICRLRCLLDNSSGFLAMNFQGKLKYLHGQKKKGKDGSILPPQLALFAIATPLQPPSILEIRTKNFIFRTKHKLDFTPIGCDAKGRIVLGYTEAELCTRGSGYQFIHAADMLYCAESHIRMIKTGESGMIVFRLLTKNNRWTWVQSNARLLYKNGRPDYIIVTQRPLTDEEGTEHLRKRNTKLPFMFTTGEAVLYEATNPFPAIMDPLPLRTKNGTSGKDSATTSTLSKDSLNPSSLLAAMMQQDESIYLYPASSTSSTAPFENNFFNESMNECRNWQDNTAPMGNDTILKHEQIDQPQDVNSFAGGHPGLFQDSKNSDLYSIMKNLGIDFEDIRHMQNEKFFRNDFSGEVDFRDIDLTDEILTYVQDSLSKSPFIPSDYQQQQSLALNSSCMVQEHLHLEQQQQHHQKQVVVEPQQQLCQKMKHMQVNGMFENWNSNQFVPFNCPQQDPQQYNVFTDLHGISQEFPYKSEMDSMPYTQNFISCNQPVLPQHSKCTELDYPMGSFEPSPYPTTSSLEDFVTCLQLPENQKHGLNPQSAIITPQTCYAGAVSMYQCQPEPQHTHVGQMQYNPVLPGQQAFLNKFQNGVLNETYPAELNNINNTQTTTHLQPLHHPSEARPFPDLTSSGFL

As for `CC(C)(C#N)N=NC(C)(C)C#N`, the Potency entry in assay [1], in assay [2], in [3], in [4], in assay [5] and in [6] was “inactive” each time. Besides, the Potency result in assay [7], in assay [8], in assay [9] and in assay [10] was “inactive” each time.

Consider `OCCOCCO`, for which the Potency result in assay [1], in [2], in assay [3], in assay [4], in assay [5] and in assay [6] was “inactive” each time. Besides, the Potency entry in assay [7], in assay [8] and in assay [9] was “inactive” throughout.

For `O=C(O)CF`, the Potency result in assay [1], in assay [2], in assay [3], in assay [4], in assay [5] and in assay [6] was “inactive” each time. Further, the Potency entry in assay [7] and in [9] was “inactive” throughout.

Take `Nc1ccc2ccccc2c1`: the Potency entry in assay [1], in assay [3], in [4], in [5], in assay [6] and in assay [7] was “inactive” in each case. Further, the Potency entry in [8], in [9] and in assay [10] was “inactive” throughout. Moreover, the Potency in [2] is 20.9 µM (active) and 27.3 µM (active).

For the molecule `ClCc1ccccn1`, the Potency result in [1], in [2], in assay [3], in assay [4], in assay [5] and in assay [6] was “inactive” each time. Further, the Potency result in assay [7], in [8], in assay [9] and in [10] was “inactive” in each case.

Regarding `CCNc1nc(Cl)nc(NC(C)(C)C#N)n1`, the Potency entry in assay [1], in [2], in [3], in assay [4], in assay [5] and in assay [6] was “inactive” in each case. Also, the Potency result in [7] and in [9] was “inactive” each time.

Consider `Oc1ccc(Cl)cc1Cl`, for which the Potency result in assay [1], in [2], in [3], in assay [4], in assay [5] and in assay [6] was “inactive” each time. For the same molecule, the Potency result in [7], in [8], in assay [9] and in assay [10] was “inactive” throughout.

With `ClC(Cl)(Cl)Br`, the Potency result in [1], in assay [2], in [3], in assay [4], in assay [5] and in assay [6] was “inactive” each time. The Potency entry in assay [7], in [8] and in [9] was “inactive” throughout. Moreover, the activation in assay [10] is -1.07% [at 13.2 µM] (inactive).

With `Clc1ccccc1-c1nnc(-c2ccccc2Cl)nn1`, the Potency result in assay [1], in assay [2], in assay [3], in [4], in [5] and in assay [6] was “inactive” in each case. Also, the Potency result in assay [7], in assay [8], in [9] and in assay [10] was “inactive” throughout.

Turning to `CCOP(=S)(OCC)OP(=S)(OCC)OCC`, the Potency result in assay [1], in assay [2], in [3], in assay [4], in assay [5] and in [6] was “inactive” throughout. Moreover, the Potency entry in assay [7], in assay [9] and in [10] was “inactive” in each case.

Take `C[N+](C)(C)CC(=O)O`: the Potency entry in assay [1], in [2], in assay [3], in assay [4], in [5] and in assay [6] was “inactive” in each case. In addition, the Potency entry in [7] and in assay [9] was “inactive” throughout.

Consider `CNC(=S)S`, for which the Potency entry in assay [1], in assay [2], in [3], in assay [4], in [5] and in assay [6] was “inactive” in each case. Moreover, the Potency entry in assay [7], in assay [8] and in [9] was “inactive” throughout.

As to `O=C1CCCO1`, the Potency entry in assay [1], in assay [2], in assay [3], in [4], in assay [5] and in assay [7] was “inactive” throughout. The Potency entry in assay [9] and in assay [10] was “inactive” throughout.

For `CC(C)Nc1nc(Cl)nc(NC(C)C)n1`, the Potency result in assay [1], in assay [2], in assay [3], in assay [4], in assay [5] and in assay [7] was “inactive” throughout. In addition, the Potency entry in assay [8], in assay [9] and in assay [10] was “inactive” each time.

With `COC(=O)Nc1nc2ccccc2[nH]1`, the Potency entry in [1], in assay [3], in [4], in assay [5], in [7] and in assay [8] was “inactive” throughout. Besides, the Potency result in assay [9] and in assay [10] was “inactive” in each case. For the same molecule, the Potency in [2] was 24.3 µM (active).

As to `NN=C(N)N`, the Potency result in assay [1], in assay [3], in assay [4], in assay [5], in assay [7] and in assay [9] was “inactive” throughout. For the same molecule, the Potency result in assay [10] was “inactive”. In assay [2], the Potency is 30.6 µM (active).

For the molecule `O=NN(c1ccccc1)c1ccccc1`, the Potency result in assay [1], in [2], in assay [3], in assay [4], in assay [5] and in assay [6] was “inactive” throughout. For the same molecule, the Potency entry in assay [7], in assay [9] and in assay [10] was “inactive” throughout.

Consider `CCCCSP(=O)(SCCCC)SCCCC`, for which the Potency entry in assay [1], in assay [2], in assay [3], in assay [4], in [6] and in assay [7] was “inactive” throughout. The Potency entry in assay [8], in assay [9] and in assay [10] was “inactive” each time.

Turning to `CCOC(=O)c1ccccc1N`, the Potency entry in assay [1], in assay [2], in assay [3], in assay [4], in [6] and in [7] was “inactive” in each case. Also, the Potency result in assay [9] and in assay [10] was “inactive” in each case.

Regarding `CCNCC`, the Potency result in assay [1], in [2], in assay [3], in [4], in [5] and in assay [7] was “inactive” throughout. For the same molecule, the Potency result in assay [8], in [9] and in assay [10] was “inactive” throughout.

As to `CS(=O)(=O)NC(=O)c1cc(Oc2ccc(C(F)(F)F)cc2Cl)ccc1[N+](=O)[O-]`, the Potency result in [1], in assay [2], in assay [3], in assay [4], in assay [6] and in [8] was “inactive” in each case. In addition, the Potency entry in assay [9] and in assay [10] was “inactive” in each case.

In the case of `C[N+](C)(C)CC(=O)[O-]`, the Potency result in assay [1], in [2], in assay [3], in assay [4], in assay [6] and in [7] was “inactive” each time. The Potency result in assay [9] was “inactive”.

Consider `S=c1[nH]c2ccccc2[nH]1`, for which the Potency entry in assay [1], in [3], in assay [4], in assay [5], in assay [6] and in assay [8] was “inactive” in each case. For the same molecule, the Potency result in [9] and in [10] was “inactive” throughout. Further, the Potency in [2] is 68.6 µM (active).

`CCOP(=O)(OCC)OCC`: the Potency result in assay [1], in assay [2], in assay [3], in [4], in assay [5] and in assay [6] was “inactive” throughout. For the same molecule, the Potency result in assay [7], in assay [9] and in [10] was “inactive” throughout.

As to `Brc1ccc(Br)cc1`, the Potency result in [1], in [2], in [3], in [4], in [5] and in assay [7] was “inactive” in each case. Moreover, the Potency entry in [8] and in assay [9] was “inactive” throughout.

Turning to `N#Cc1nn(-c2c(Cl)cc(C(F)(F)F)cc2Cl)c(N)c1S(=O)C(F)(F)F` (stereo not given), the Potency entry in assay [1], in [2], in assay [4], in [5] and in [9] was “inactive” each time. Further, in assay [3], the Potency entry was “inactive and 30.8 µM (active)”.

Consider `COP(=S)(OC)Oc1ccc(S(=O)(=O)N(C)C)cc1`, for which the Potency result in [1], in [2], in assay [3], in assay [4], in assay [5] and in assay [8] was “inactive” in each case. The Potency entry in [9] and in assay [10] was “inactive” in each case.
